The test concerns PPARg:RXRa DBDmut IVT, anti-RXR (DBD mutation: RXRa K156A/R161A, NR concentration 270 nM, RXRa partner concentration 90 nM). Kind of test: PBM binding z-score (relative to random genomic background probes); higher = stronger binding; sequences stand for … in GC…GCGATTGACAGCGTAGAATGAAGG
The method, boiled down: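 Binding buffer was PBS pH 7.4 with 2% milk, 0.02% Triton X-100, 1 mM DTT, 0.2 mg/mL BSA and 0.4 mg/ml salmon testes DNA. In it, ligand-free nuclear receptor dimers were incubated 1 h on custom Agilent 4×180K protein-binding microarrays carrying double-stranded probes. Antibodies against each partner (one per run) detected binding, and z-scores were calculated against random background probes after regression normalization of scanned fluorescence.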
With ACAGACAGGTGATGAAGGTAACTCCGGCTATCAT, the PBM binding z-score stood at 0.0958.
As for GCGACTGGGGCAAAGCAGGTGACCATAAGGTTGG, the figure is 4.22.
In turn, GCTATTAGTTGAAAGGGCAAACGAATGATTCTCG yielded a PBM binding z-score of 0.582.
As for AGAATGAGGTTATTAAGATCAGGCAATTGCGGTC, the figure is 2.95; as for ATCTCTAGGTAAAAGTTCCGTGAATCCCGAGGAT, 2.32.
Consider GCTTGCAGATCAAGGTTAAGAAAGACTAAGCTAA, for which the PBM binding z-score came to 0.163.
As for ACTAGCAGGCCAAGGGTCACTCCAGATTAGTCCG, the figure is 1.08; as for ATCGGAAGGTCGAAGGTGAGTATACCCACCCGAA, -0.338.
As for CCGACTGGGGCAAAGGTTACCATCCTCAGTACGA, the figure is 4.64; as for CCTACTGGGCAAAGGTCATTGATCAGTCAAAGCA, 1.24.
As for ATCTCTAGGTAAAGATAGTACAGTGAATGCAAAT, the figure is 1.46; as for CATACAGGGTCAGCTAGGCCAGAGCAGGGACGGC, 0.983; as for ATCTATAGGTAAAAGTTCAGTGAATCCCGAGGAT, 1.4.
As for ATCGAAAGGTCGAGGTGAGTCTAGAGAAAGGGAA, the PBM binding z-score was found to be 0.536.
As to TCTCGTAGATCAATAGAGGTTAAGAAAGTGCGCT, the PBM binding z-score stood at 1.66.
As for GCGACTGGGGCAAAGCAGGTTTCCATAAGGTTGG, the figure is 4.2; as for ACATGTAGGTTATCGGGTCATTCAGTTTGCGCAT, 6.89.
As for CCGAGTAGGTTACGGGGCATTCAGGCAACGGTGA, the figure is 3.97.
GTGCCAAGGTGAATAGGTCGTTGATGAGTAGGCG showed a PBM binding z-score of 2.01.
As for GATACAGGGCCAAGGCCAGAGTACGCGTATTGAT, the figure is -0.255.
Regarding CCTACTGGGCCATCAGGGCATTGATATCAACGTT, the PBM binding z-score was 3.95.
As for ATCTCTAGGTAACCAAGTTAAGTGAATGCCGAAC, the figure is 3.43; as for ACTAGCAGGCCATGGGTCACTCAAGATTAGTCCG, 0.912.
As for CGTCAAAGTTCAAGGTAACGAAACAGAAAGCAGC, the figure is 0.745.
As for TTACCAAGGTGAAGGTTGTTGATCCCTCTGTAGA, the figure is 1.42; as for TCTAGTTGGTCACGGAGGTCTCACACGACGGGTA, 2.19; as for CGTCCAAGGTCAGCAGGTCAGTGAAAGCGACGTG, 2.94.
CCTGCTATGTCAATGGTCAGCTAAAGCAGCTCGC registered a PBM binding z-score of 0.388.
As for CCGACTGGGGCAAAGGTTACCATTCTCAGTACGA, the figure is 4.87; as for CGTCCAAGGTCAGCGAGGTCAGTGAATGCCGAGT, 3.43; as for AGTCAAAGTTCACTAGCTAACGTAAGATTCAGCT, -0.129.
On to TCAATTAGTTGAAGGGCAACCGACGAGTCCGTTT, for which the PBM binding z-score amounted to 1.84.
As for TCTCGGAGGACACGAAAGGTTAGAGCTCGACATC, the figure is 1.49.
As for TGAATGAGGTTATAAGATCAGGGAGCGTTGCAAA, the figure is 0.796.
The sequence TCTGCTAGGTCAACGAAGGTCAGCTAATCTGCTA returned a PBM binding z-score of 4.15.
Sequence TCTTGTAGATCAACAGGAGGCTAAGAAAGATCGA displayed a PBM binding z-score of 1.2.
As for CTCGAAAGGTCGGGTGAGGTGAGTATACGGATAA, the figure is 0.384; as for TAGCATAGGTCATTCAGGGGCCAGTATAGAAAGC, 1.02.
As for ATGCCAAGGTGATCGTGAGGTCGTTGATACTAAC, the figure is 0.413.
As for GAATATAGGTAATACAAGGTGAAAGTCCGATTGT, the figure is 6.67.

Source of the values: the supplement of paper PMC6555819.
